About 7,900 targets were measured; listed, in parts, are those with a hit and a random draw of the rest. About 0.6% of all pairs of compound and target were hits.
molecular target: AAGAB (UniProt Q6PD74); assay: log2 fold change, soluble protein after heating vs DMSO (PISA); higher = thermal stabilisation; K562 cells, 10 uM, 30 min; active = over 0.2 and 3.5 SD of the protein, either way, in both replicates (recomputed)
Outline: (§1)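 Soluble protein was quantified by TMTpro 16plex LC-MS/MS after channel sums were equalised. It was obtained as the supernatant after 21,000xg for 90 min from pooled aliquots of K562 cells (2×10^6 cells/mL, 10 μM compound, 30 min) heated for 3 min across 48°C-58°C and extracted in PBS with 0.5% NP-40 at 4°C. Thermal stability values are relative to control samples and come from duplicates. They are given as log2 fold changes.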

Chain of AAGAB (Q6PD74 whole entry, looked up): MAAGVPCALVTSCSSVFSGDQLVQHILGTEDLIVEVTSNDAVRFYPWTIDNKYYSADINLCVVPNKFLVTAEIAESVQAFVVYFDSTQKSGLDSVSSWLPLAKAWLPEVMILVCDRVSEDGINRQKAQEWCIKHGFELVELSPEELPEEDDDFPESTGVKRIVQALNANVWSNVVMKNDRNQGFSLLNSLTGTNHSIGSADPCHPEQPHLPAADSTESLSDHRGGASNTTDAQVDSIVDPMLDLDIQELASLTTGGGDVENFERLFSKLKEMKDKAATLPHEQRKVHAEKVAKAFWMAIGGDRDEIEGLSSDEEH

log2 fold change, inactive:
CNC(=O)c1ccc(Nc2ncc(C(F)(F)F)c(NCc3nccnc3N(C)S(C)(=O)=O)n2)cc1 [defactinib] -0.187, CCCCN(Cc1ccc(C(=O)NO)cc1)C(=O)Nc1ccccc1 [Nexturastat A] 0.109, Cc1ccc(NC(=O)c2cccc(N(C)C)c2)cc1NC(=O)c1ccc(O)cc1 -0.063, COc1cc2ncnc(Nc3ccc(F)c(Cl)c3)c2cc1OCCCN1CCOCC1 [gefitinib] -0.027, NC(=O)c1cnc(N[C@@H]2CCCC[C@@H]2N)nc1Nc1cccc(-n2nccn2)c1 -0.028, C=CC(=O)N1CCC[C@@H](n2nc(-c3ccc(Oc4ccccc4)cc3)c3c(N)ncnc32)C1 [ibrutinib] 0.026, O=C(CCCCCCNC(=O)c1cnc(N(c2ccccc2)c2ccccc2Cl)nc1)NO [citarinostat] 0.024, Cn1c2cc(S(C)=O)sc2c2cnn(Cc3cccc(N)c3)c(=O)c21 (stereo not given) 0.125, CCN(CC)Cc1ccc2cc(COC(=O)Nc3ccc(C(=O)NO)cc3)ccc2c1 [givinostat] -0.004, Cc1cc(Nc2cc(N3CCN(C)CC3)nc(Sc3ccc(NC(=O)C4CC4)cc3)n2)n[nH]1 [tozasertib] 0.029, COc1cc(C(=O)O)ccc1NC(=O)[C@@H]1N[C@@H](CC(C)(C)C)[C@](C#N)(c2ccc(Cl)cc2F)[C@H]1c1cccc(Cl)c1F [idasanutlin] -0.053, Cc1ccc2c(=O)c3ccccc3n(CCCN)c2c1C -0.003, O=C(Nc1cccc(Nc2ncc(Br)c(NCCc3cnc[nH]3)n2)c1)N1CCCC1 0.067, CN(CCOc1ccc(C[C@@H]2SC(=O)NC2=O)cc1)c1ccccn1 (racemic) [rosiglitazone] 0.029, CCN(CCCOc1ccc2c(Nc3cc(CC(=O)Nc4cccc(F)c4)[nH]n3)ncnc2c1)CCOP(=O)(O)O [barasertib] 0.068, CC(C)c1cnn2c(NCc3ccccc3)cc(NCCCCCCN)nc12 -0.099, COC(=O)N[C@@H](C)CNc1nccc(-c2cn(C(C)C)nc2-c2cc(Cl)cc(NS(C)(=O)=O)c2F)n1 [encorafenib] 0.045, C/C(=N\NC(=O)c1cccc(S(=O)(=O)N2CCOCC2)c1)c1cc(Cl)ccc1O 0.088, Cc1cc(Nc2cc(CN3CCOCC3)c3nc(C)c(Cc4ccc(Cl)cc4F)n3n2)n[nH]1 [gandotinib] -0.026, CC(=O)c1cnc2ccc(-c3cc(Cl)c(O)c(Cl)c3)nc2c1N[C@H]1CC[C@H](CN(C)C)CC1 0.077, Cc1ncc(-c2ccnc(Nc3ccc(S(C)(=O)=O)cc3)n2)n1C(C)C 0.008, O=C1c2ccccc2-c2n[nH]c3cccc1c23 0.01, CCn1cc(-c2ccnc3[nH]c(-c4cccc(CN(C)C)c4)cc23)c(-c2ccc(NC(=O)N(C)C)cc2)n1 -0.018, CC[C@H](C)[C@H](NC(=O)[C@H]([C@@H](C)CC)N(C)C(C)=O)C(=O)N[C@H](C(=O)N[C@@H](CC(C)C)C(=O)[C@@]1(C)CO1)[C@@H](C)O [epoxomicin] 0.006, CNCc1ccc(-c2[nH]c3cc(F)cc4c3c2CCNC4=O)cc1 [rucaparib] 0.055, CC(C)(C)Cn1c(N)nc2ccc(-c3[nH]c(C(C)(C)C)nc3-c3ccc(F)cc3)nc21 [ralimetinib] 0.065, C[C@H](Nc1ncnc2nc[nH]c12)c1cc2cccc(Cl)c2c(=O)n1-c1ccccc1 [duvelisib] -0.1, CS(=O)(=O)c1ccc(-c2cnc(N)c(C(=O)Nc3ccccc3)n2)cc1 0.097, C[C@@H](N)c1ccc(C(=O)Nc2ccnc3[nH]ccc23)cc1 0.084, NC1(Cc2ccc(Cl)cc2)CCN(c2ncnc3[nH]ccc23)CC1 0.054

molecular target: AAK1 (UniProt A0A096LP25); assay: as above
Outline: as §1

log2 fold change, inactive:
CNC(=O)c1ccc(Nc2ncc(C(F)(F)F)c(NCc3nccnc3N(C)S(C)(=O)=O)n2)cc1 [defactinib] 0.037, CCCCN(Cc1ccc(C(=O)NO)cc1)C(=O)Nc1ccccc1 [Nexturastat A] 0.068, Cc1ccc(NC(=O)c2cccc(N(C)C)c2)cc1NC(=O)c1ccc(O)cc1 -0.011, COc1cc2ncnc(Nc3ccc(F)c(Cl)c3)c2cc1OCCCN1CCOCC1 [gefitinib] -0.049, NC(=O)c1cnc(N[C@@H]2CCCC[C@@H]2N)nc1Nc1cccc(-n2nccn2)c1 0.048, C=CC(=O)N1CCC[C@@H](n2nc(-c3ccc(Oc4ccccc4)cc3)c3c(N)ncnc32)C1 [ibrutinib] 0.074, O=C(CCCCCCNC(=O)c1cnc(N(c2ccccc2)c2ccccc2Cl)nc1)NO [citarinostat] -0.014, Cn1c2cc(S(C)=O)sc2c2cnn(Cc3cccc(N)c3)c(=O)c21 (stereo not given) -0.073, CCN(CC)Cc1ccc2cc(COC(=O)Nc3ccc(C(=O)NO)cc3)ccc2c1 [givinostat] 0.056, Cc1cc(Nc2cc(N3CCN(C)CC3)nc(Sc3ccc(NC(=O)C4CC4)cc3)n2)n[nH]1 [tozasertib] 0.152, COc1cc(C(=O)O)ccc1NC(=O)[C@@H]1N[C@@H](CC(C)(C)C)[C@](C#N)(c2ccc(Cl)cc2F)[C@H]1c1cccc(Cl)c1F [idasanutlin] -0.077, Cc1ccc2c(=O)c3ccccc3n(CCCN)c2c1C -0.044, O=C(Nc1cccc(Nc2ncc(Br)c(NCCc3cnc[nH]3)n2)c1)N1CCCC1 0.255, CN(CCOc1ccc(C[C@@H]2SC(=O)NC2=O)cc1)c1ccccn1 (racemic) [rosiglitazone] 0.107, CCN(CCCOc1ccc2c(Nc3cc(CC(=O)Nc4cccc(F)c4)[nH]n3)ncnc2c1)CCOP(=O)(O)O [barasertib] -0.004, CC(C)c1cnn2c(NCc3ccccc3)cc(NCCCCCCN)nc12 -0.145, COC(=O)N[C@@H](C)CNc1nccc(-c2cn(C(C)C)nc2-c2cc(Cl)cc(NS(C)(=O)=O)c2F)n1 [encorafenib] 0.033, C/C(=N\NC(=O)c1cccc(S(=O)(=O)N2CCOCC2)c1)c1cc(Cl)ccc1O -0.092, Cc1cc(Nc2cc(CN3CCOCC3)c3nc(C)c(Cc4ccc(Cl)cc4F)n3n2)n[nH]1 [gandotinib] 0.103, CC(=O)c1cnc2ccc(-c3cc(Cl)c(O)c(Cl)c3)nc2c1N[C@H]1CC[C@H](CN(C)C)CC1 0.319, Cc1ncc(-c2ccnc(Nc3ccc(S(C)(=O)=O)cc3)n2)n1C(C)C 0.028, O=C1c2ccccc2-c2n[nH]c3cccc1c23 0.254, CCn1cc(-c2ccnc3[nH]c(-c4cccc(CN(C)C)c4)cc23)c(-c2ccc(NC(=O)N(C)C)cc2)n1 -0.031, CC[C@H](C)[C@H](NC(=O)[C@H]([C@@H](C)CC)N(C)C(C)=O)C(=O)N[C@H](C(=O)N[C@@H](CC(C)C)C(=O)[C@@]1(C)CO1)[C@@H](C)O [epoxomicin] -0.098, CNCc1ccc(-c2[nH]c3cc(F)cc4c3c2CCNC4=O)cc1 [rucaparib] 0.007, CC(C)(C)Cn1c(N)nc2ccc(-c3[nH]c(C(C)(C)C)nc3-c3ccc(F)cc3)nc21 [ralimetinib] -0.01, C[C@H](Nc1ncnc2nc[nH]c12)c1cc2cccc(Cl)c2c(=O)n1-c1ccccc1 [duvelisib] 0.007, CS(=O)(=O)c1ccc(-c2cnc(N)c(C(=O)Nc3ccccc3)n2)cc1 0.138, C[C@@H](N)c1ccc(C(=O)Nc2ccnc3[nH]ccc23)cc1 0.365, NC1(Cc2ccc(Cl)cc2)CCN(c2ncnc3[nH]ccc23)CC1 0

From the supplement of paper PMC10849652
